Rows were chosen to be rich in hits. Some 21% of all compounds tested hit in one or more screens of this group.
Pf growth 96h: P. falciparum growth inhibition at 96 hour, primary screen for plastid delayed-death inhibitors | P. falciparum luciferase reporter growth, 96 h | Potency, µM (doses to about 28.7 µM), for inactives: top-dose activity change, negative = inhibition, actives largely listed as inhibitors | 320,000 compounds, 6.9% hits | AID 504834; further: potency means the concentration at half of the fitted maximal effect; on the % scale 0 is the no-effect control and ±100 the full control effect
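Two-generation exposure (96 h) targets delayed-death phenotype. Reporter parasites carrying integrated firefly luciferase, in red cells at 2% hematocrit and 0.05% parasitemia final, kept at 37 C, 5% CO2; luminescence loss indicates inhibition.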
FBPA Giardia inh: blocks Giardia fructose-bisphosphate aldolase activity. purified Giardia FBPA. 290,000 compounds, 0.71% hits. Potency, µM (series often up to 59.6 µM), for inactives: top-dose activity, negative = inhibition, most hits filed as inhibitors. A8B2U2. AID 2451; further: potency means the concentration at half of the fitted maximal effect; on the % scale 0 is the no-effect control and ±100 the full control effect; nearly all actives have a fitted effect of over 55% in size
Target sequence (A8B2U2 whole entry, looked up): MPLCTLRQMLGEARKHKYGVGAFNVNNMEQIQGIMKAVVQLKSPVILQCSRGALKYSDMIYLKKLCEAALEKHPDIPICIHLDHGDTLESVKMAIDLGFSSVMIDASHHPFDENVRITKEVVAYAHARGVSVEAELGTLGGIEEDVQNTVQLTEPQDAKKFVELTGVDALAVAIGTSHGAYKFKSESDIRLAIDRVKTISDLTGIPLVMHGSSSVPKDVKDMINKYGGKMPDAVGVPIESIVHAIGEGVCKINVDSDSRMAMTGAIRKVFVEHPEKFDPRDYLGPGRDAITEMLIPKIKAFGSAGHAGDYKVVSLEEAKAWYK
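Giardia FBPA (40 nM reagent) was preincubated 10 min at RT with compound (up to 57.5 uM final), then substrate plus GAPDH/TPI/NAD/arsenate coupling system with diaphorase/resazurin was added; resorufin fluorescence (525/598 nm) was read after 20 min.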
Pf growth 48h: inhibits P. falciparum growth in the first generation, 48 h; P. falciparum luciferase growth in erythrocytes, 48 h; Potency, µM (top dose mostly 28.7 µM), without a hit: at the highest dose activity change, negative = inhibition, actives largely listed as inhibitors; 310,000 compounds, 5.9% hits; AID 504832; further: potency means the concentration at half of the fitted maximal effect; on the % scale 0 is the no-effect control and ±100 the full control effect
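Growth was read as firefly luciferase luminescence after a 48 h, 37 C, 5% CO2 exposure of compounds to reporter-bearing P. falciparum cultures (0.1% parasitemia, 2% hematocrit final) in Albumax-supplemented RPMI 1640.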
NS1 inh: inhibitors of influenza NS1 protein function. 270,000 compounds, 0.4% hits. Potency, µM (doses to about 46.1 µM), without a hit: at the highest dose activity, positive = more growth. AID 2326; calls by dose curve; further: potency means the concentration at half of the fitted maximal effect; actives are rising curves; nearly all actives have a fitted effect of over 50% in size
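S. cerevisiae expressing influenza A NS1, grown in glucose, washed, then diluted 1:100 into pH 6.0 -URA galactose medium with 23 nl compound. Growth recovery read as OD600; NS1-free strain serves as control.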
Cycloheximide cs: affects cycloheximide protein synthesis inhibition readout, counter-screen; cell reporter, cycloheximide protein synthesis inhibition counterscreen; max response, %; AID 2314; 300,000 compounds, 12% hits; in the data active means max response mostly above about 13%, no sharp cut-off; inactive means mostly below about 14%; further: read at 38.3 µM for the half of the compounds with a filed dose; 0% is about no effect
Shiga inhibitor: blocks Shiga toxin action in Vero cells; Vero cells, Shiga toxin protein synthesis inhibition reporter; inhibition, % at 38.7 µM; 290,000 compounds, 9.2% hits; in the data active means inhibition mostly above about 28%, no sharp cut-off; inactive means mostly below about 43%; further: 0% is about no effect
* hit, by the source's call; ? = inconclusive; nt = not tested or not shown; [ ] = another dose, or the depositor's remark. Unless noted, the call rests on the fitted dose curve; in most records, active means well fitted curve in the direction sought with a large enough effect; inconclusive means small, poorly fitted or top-dose-only effect, or another doubt; inactive means no such curve, though single readings can be large; an effect the other way counts as inactive or inconclusive.

SMILES | Pf growth 96h | FBPA Giardia inh | Pf growth 48h | NS1 inh | Cycloheximide cs | Shiga inhibitor
COc1ccc(CSc2nnc(Cc3sc(-c4ccccc4)nc3-c3ccccc3)o2)cc1 | 2.1µM* | 1% | 12µM* | 8% | -1 | 27
COc1ccc(C(=O)/C=C/N(C)C)cc1 | 2% | -1% | -11% | -39% | 20* | -24
CSc1ccc(C(=O)C2CCCN(Cc3cccc4nccnc34)C2)cc1 (stereo not given) | ? | 7% | 10µM* | 3% | -3 | -17
CN(C)c1cccc(C(=O)N(C)C2CCCN(Cc3ccccc3F)C2)c1 (stereo not given) | 4.1µM* | -3% | ? | 1% | -2 | 7
COc1ccc(C(=O)CC(=O)C(=O)Nc2cccc(C(C)=O)c2)cc1 | 7% | 4% | 0%[0.00184 µM] | 6% | 17* | 24
NC(=O)c1ccc(-c2ccccc2F)cc1 | 66% | 4% | 40% | -4% | 17* | 41*
COc1ccc(-n2c(Cc3cccn3C)nnc2SCC(=O)NCc2ccc(F)cc2)cc1 | -6% | -2% | 8.3µM* | 9% | 4 | 17
Cc1nn(Cc2ccccc2Cl)c(C)c1NC(=O)CSc1n[nH]c(C)c1[N+](=O)[O-] | -17% | -2% | -7% | 4% | 1 | -11
O=C(O)CCCCCCNS(=O)(=O)c1ccccc1 | 10% | 6% | nt | 9% | -5 | 1
Cc1oc(-c2cccs2)nc1CSCC(=O)NC1CC1 | -11% | 1% | 10% | 5% | -3 | -34
O=[N+]([O-])c1ccc(Oc2ccc(F)cc2)c2ccncc12 | nt | -20% | 9.3µM* | -117% | -5 | -33
O=C(NCC1CCCN(C(=O)c2cccnc2)C1)c1ccc(-c2ccccc2)cc1 (stereo not given) | 15% | -6% | -13% | -3% | 7 | 4
CCOC(=O)Cn1cc(/C=N/NC(=O)c2cc3ccccc3o2)c2ccccc21 | 10% | 12% | -18% | -10% | 26* | 58
O=C1NN=C(CSc2n[nH]c(=S)s2)CS1 | 34% | 3% | -12% | 7% | 0 | -12
Cn1c(=O)n(Cc2ccc(F)cc2)c(=O)c2c1nc1n2CCN1Cc1ccco1 | ? | 4% | ? | nt | 8 | -16
NCCNc1ncnc2ccc(Cl)cc12 | nt | nt | nt | -3% | nt | nt
CCSc1nncn1/N=C/c1ccc(OC)c(OC)c1 | -4% | 4% | 18% | -10% | 21* | 32*
CCCn1c(-c2ccc(F)cc2)nc2c(NC3CCN(Cc4ccccc4)CC3)nc(C)nc21 | nt | 2% | nt | nt | nt | nt
COC(=O)c1cccc(C23CC4(C2)[C@H](CN(C)[C@@H]4c2ccccc2)C3c2ccccc2)c1 (stereo not given in full) | ? | 2% | 12µM* | 6% | 11 | -7
COC(=O)C1=C(c2ccc(F)cc2OCc2ccccc2)C[C@@H]2CC[C@H]1N2C(=O)NCc1cccc(OC)c1 | ? | nt | 9.3µM* | nt | nt | nt
CCOC(=O)CCCNC(=O)N1CCc2nc(-c3ccc(OC)cc3C)c3c(c2C1)CO[C@@H](c1ccccc1)C3 | nt | 4%[12.9 µM] | nt | nt | nt | nt
Cc1ccnc(NC(=S)N2CCN(c3cccc(C(F)(F)F)c3)CC2)c1 | ? | 13% | ? | -115% | 7 | 26
COC(=O)C1=C(c2cccc(C#N)c2)C[C@@H]2CC[C@H]1N2C(=O)NCc1ccco1 | 2% | nt | 2% | nt | nt | nt
COc1ccccc1-c1cc(C(=O)N2CCc3ccccc3C2)c2ccccc2n1 | ? | 5% | ? | -5% | -1 | -8
CCOC(=O)c1ccc(N2C(=O)CC(N(Cc3ccc4c(c3)OCO4)C(=O)Nc3ccccc3)C2=O)cc1 (stereo not given) | 9.3µM* | -8% | nt | -3% | 13 | 20
SMILES | Pf growth 96h | FBPA Giardia inh | Pf growth 48h | NS1 inh | Cycloheximide cs | Shiga inhibitor
Cc1ccccc1N(C(=O)CS(=O)CC(=O)Nc1ccc(F)cc1)C(C)C(=O)NC(C)(C)C (stereo not given) | 1% | -2% | -11% | -5% | -2 | -8
O=C(NC1CC1)C1=C[C@@H](c2csc3ccccc23)C[C@@H](OCc2ccc(CO)cc2)O1 | 13µM* | -10% | ? | 4% | 8 | -15
COc1ccc(NC(=S)N(CCN2CCOCC2)C2CCN(C(C)=O)CC2)cc1Cl | ? | -19% | -2% | nt | -2 | 19
CCn1c(P(C)(=O)O)nc2ccccc21 | ? | -12% | 10% | 1% | -9 | -14
N/C(=N\NC(=O)c1ccc(F)cc1)c1cc2ccccc2oc1=O | 15% | -2% | 26% | 0% | 10 | 27
Cc1ccccc1C(=O)Nc1nc(-c2cccnc2)cs1 | -27% | -20% | -4% | 5% | 20* | 28
CC(OC(=O)/C(C#N)=C/c1ccc(N(C)C)cc1)C(=O)N(C)Cc1ccccc1 (stereo not given) | ? | nt | ? | 2% | 1 | -21
CC(C)Oc1cccc(C(=O)C2CCCN(S(C)(=O)=O)C2)c1 (stereo not given) | 3.7µM* | 1% | 44% | 3% | 9 | 3
Clc1ccc(CN2C3=NCCN3c3ccccc32)cc1 | nt | -8% | ? | 2% | -3 | -15
COc1ccc(-c2c(C)nn3c(-c4ccccc4)cc(-c4ccccc4)nc23)cc1OC | nt | nt | nt | nt | 7 | 2
Cc1nc(NC(=O)c2ccccc2)sc1Cc1ccc2c(c1)OCO2 | -85% | 1% | 0% | 1% | 68* | 25*
O=C(O)[C@@H]1C[C@@H](C(=O)O)N1 | nt | ? | nt | -11% | nt | nt
COc1ccc(/C=C/C(=O)NCCNC(=O)c2ccccc2)cc1OC | -12% | 2% | -19% | 2% | -1 | -10
CNC(=O)c1ccc(-c2sc3nc(N4CCOCC4)c4c(c3c2N)CCCC4)o1 | ? | ? | 12µM* | 10% | -5 | -15
Cc1cc(NC(=O)c2cc(C3CC3)on2)n(-c2ccccc2)n1 | 2.6µM* | 8% | 13% | -22% | -1 | 12
COc1ccc2[nH]c(C(=O)Nc3ccc4c(c3)OCO4)cc2c1 | 38% | -16% | 87% | 6% | 53* | 100*

High-throughput results from PubChem BioAssay.
